Screens as filed in PubChem.
The full list was thinned out, with hits kept by preference.
TDP1 cell CPT: growth inhibition of DT40 Tdp1-/-;hTDP1 cells with camptothecin (screen for TDP1 inhibitors); Potency, µM (top dose mostly 46.2 µM), most hits filed as inhibitors; chicken DT40 Tdp1-/-;hTDP1 cells + 20 nM CPT, ATP luminescence, 48 h; 420,000 tested, 12% active; AID 686979; also: nearly all actives have a fitted effect of over 55% in size
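Chicken DT40 Tdp1-/- cells complemented with human TDP1, 400 cells/well, exposed to compounds plus 20 nM camptothecin for at least 48 h at 37 C; viability read as ATP content by CellTiter-Glo luminescence.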
12-LOX inh: ALOX12 (human) lipoxygenase inhibition; P18054; purified 12hLO, xylenol orange hydroperoxide absorbance; Potency, µM (doses to about 108 µM), hits mostly inhibitors; 580,000 tested, 1.1% active; AID 1671190
Target sequence (P18054 whole entry, looked up): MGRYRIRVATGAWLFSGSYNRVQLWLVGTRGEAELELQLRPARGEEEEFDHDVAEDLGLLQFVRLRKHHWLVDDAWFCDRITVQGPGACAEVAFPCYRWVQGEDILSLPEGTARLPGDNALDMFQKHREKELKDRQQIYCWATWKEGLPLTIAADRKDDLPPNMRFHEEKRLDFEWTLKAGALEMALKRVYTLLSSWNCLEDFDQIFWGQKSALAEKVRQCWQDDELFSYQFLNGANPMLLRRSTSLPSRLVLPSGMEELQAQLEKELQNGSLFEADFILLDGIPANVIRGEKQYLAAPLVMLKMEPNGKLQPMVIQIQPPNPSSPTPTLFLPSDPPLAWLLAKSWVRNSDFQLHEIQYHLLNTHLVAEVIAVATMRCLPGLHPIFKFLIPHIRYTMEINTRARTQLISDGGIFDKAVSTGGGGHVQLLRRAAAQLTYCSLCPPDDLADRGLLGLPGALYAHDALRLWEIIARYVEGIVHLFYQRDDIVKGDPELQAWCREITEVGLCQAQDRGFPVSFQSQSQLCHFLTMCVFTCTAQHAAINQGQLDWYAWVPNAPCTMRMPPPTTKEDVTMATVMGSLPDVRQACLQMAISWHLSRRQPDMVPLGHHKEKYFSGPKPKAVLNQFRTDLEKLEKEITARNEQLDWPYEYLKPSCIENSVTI
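Purified human 12hLO (150 nM final) in 25 mM Hepes, 0.01% Triton X-100, pH 7.0 was preincubated 15 min at room temperature with compound. Then 40 uM arachidonic acid was added, 30 min. Hydroperoxide was read by Fe-XO absorbance ratio 573/405 nm.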
HT1080NT lethal: kills 2HG-producing HT-1080-NT fibrosarcoma cells. HT-1080-NT fibrosarcoma viability, CellTiter-Glo ATP luminescence, 48 h. Potency, µM (series often up to 46.1 µM), usual class: cytotoxic. 360,000 tested, 1.6% active;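 also: NT is the 2HG producing partner of a matched IDH1 knockdown line; nearly all actives have a fitted effect of over 55% in size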
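HT-1080-NT; 750 cells/well; 5% FBS RPMI; 48 h compound, 37 degrees C; CellTiter-Glo luminescence; curve fitting and curve-class assignment.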
IL-1B inflam inh: inflammasome signaling inhibition, IL-1 beta readout | THP-1 LPS/ATP IL-1B secretion, AlphaLISA, 16 h; stronger effect = lower value | activity change, % at 57.5 µM | 360,000 tested, 4.7% active; in the data active = activity change below about -50%; inconclusive = mostly about -30% to -49%
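Secreted IL-1B measured by AlphaLISA bead assay after 16 h compound exposure of THP-1 cells; compounds (final up to 57.5 uM) added 1 h before LPS (250 ng/mL) and ATP (1.25 mM) stimulation; lower signal means less secretion.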
DT40 TDP1 no CPT: qHTS for Inhibitors of human tyrosyl-DNA phosphodiesterase 1 (TDP1): qHTS in cells in absence of CPT; DT40 Tdp1-/- hTDP1 cells, no CPT, ATP luminescence, 48 h; Potency, µM (top dose mostly 46.2 µM), usual class: inhibitors; 420,000 tested, 15% active; AID 686978, 2013; also: nearly all actives have a fitted effect of over 55% in size
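A cellular qHTS used chicken DT40 cells lacking endogenous Tdp1 but carrying stably transfected human TDP1. Compounds were applied without camptothecin, and cell growth kinetics were judged by ATP-dependent luminescence after ≥48 hr.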
HT1080 IDH1KD tx: kills HT-1080 cells with IDH1 knockdown; HT-1080 IDH1 knockdown viability, ATP luminescence, 48 h; Potency, µM (top dose mostly 46.1 µM), most hits filed as cytotoxic; 360,000 tested, 2% active; AID 686971
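Using the IDH1-knockdown HT-1080 line run in the same batch and compound series as the NT line, viability after 48 h at 37 °C was determined by CellTiter-Glo luminescence and expressed as % activity.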
Of the large screens only hits and unclear results are named; the others gave an inactive call. Unless noted, calls follow the shape of the dose curve; as a rule, active = well fitted curve in the direction sought with a large enough effect; inconclusive = small, poorly fitted or top-dose-only effect, or another doubt; inactive = no such curve, though single readings can be large; an effect the other way counts as inactive or inconclusive.

Cc1c(CC(=O)NC2CCOCC2)c2c(n1CCc1ccccc1)CCCC2=O	none (no result: TDP1 cell CPT, HT1080NT lethal, IL-1B inflam inh, DT40 TDP1 no CPT, HT1080 IDH1KD tx)
COc1ccc(CNc2ncnc3c2[nH]c2cc(OC)c(OC)cc23)cc1	TDP1 cell CPT inconclusive, IL-1B inflam inh -95, DT40 TDP1 no CPT inconclusive, HT1080 IDH1KD tx inconclusive
CCCn1c(C)cc(C(=O)CSc2nnc(COc3ccc(Cl)cc3)n2C)c1C	none (no result: TDP1 cell CPT, HT1080NT lethal, IL-1B inflam inh, DT40 TDP1 no CPT, HT1080 IDH1KD tx)
CN(Cc1ccccc1)S(=O)(=O)c1cc2c(cc1Cl)Oc1ccccc1NC2=O	none (no result: TDP1 cell CPT, HT1080NT lethal, IL-1B inflam inh, DT40 TDP1 no CPT, HT1080 IDH1KD tx)
OCCN1CCN(CC/C=C2/c3ccccc3Sc3ccc(C(F)(F)F)cc32)CC1	TDP1 cell CPT 21µM, 12-LOX inh inconclusive, HT1080NT lethal 21µM, IL-1B inflam inh inconclusive, DT40 TDP1 no CPT 9.4µM, HT1080 IDH1KD tx 21µM
COC(=O)[C@]1(C)N[C@H](c2ccc(-c3cccc(Cl)c3)cc2)[C@@H]2C(=O)N(C)C(=O)[C@@H]21	TDP1 cell CPT inconclusive, DT40 TDP1 no CPT inconclusive
Cc1noc(C)c1CCCNC(=O)C1CCN(C(=O)N2CC3CC(C2)[C@H]2CCCC(=O)N2C3)CC1 (stereo partly drawn)	none (no result: TDP1 cell CPT, HT1080NT lethal, IL-1B inflam inh, DT40 TDP1 no CPT, HT1080 IDH1KD tx)
CCN1CCN(c2ncc3c(n2)CCN(Cc2ccc(C)s2)C3)CC1	TDP1 cell CPT inconclusive, DT40 TDP1 no CPT inconclusive (no result: HT1080NT lethal, IL-1B inflam inh, HT1080 IDH1KD tx)
CC(CNC(=O)c1sc2ncccc2c1-n1cccc1)c1ccccc1 (stereo not drawn)	TDP1 cell CPT inconclusive, DT40 TDP1 no CPT 26µM (no result: HT1080NT lethal, IL-1B inflam inh, HT1080 IDH1KD tx)
O=C(CC1SC(=Nc2ccc(OC(F)F)cc2)N(CCN2CCOCC2)C1=O)Nc1ccc(F)cc1F (stereo not drawn)	TDP1 cell CPT inconclusive, IL-1B inflam inh -63, DT40 TDP1 no CPT inconclusive
COCCn1c(=O)[nH]c2cc(C(=O)N3CCN(c4cccc(C)c4C)CC3)ccc2c1=O	TDP1 cell CPT 15µM, DT40 TDP1 no CPT 21µM
O=C(Sc1ccc(Sc2ccc(SC(=O)c3ccco3)cc2)cc1)c1ccco1	none (no result: TDP1 cell CPT, HT1080NT lethal, IL-1B inflam inh, DT40 TDP1 no CPT, HT1080 IDH1KD tx)
COc1ccc(-c2csc(N(C)C(=O)c3ccco3)n2)cc1	none
CCN1CCN(C(=O)C2CCN(Cc3nc(-c4cccc(Cl)c4)oc3C)CC2)CC1	TDP1 cell CPT 20.6µM, 12-LOX inh inconclusive, IL-1B inflam inh inconclusive, DT40 TDP1 no CPT 16.4µM
CCOc1ccc(CCN2C(=S)N([C@@H](Cc3ccc(O)cc3)CN3CCC[C@@H]3CN3C(=S)NC[C@@H]3Cc3ccccc3)C[C@@H]2Cc2ccccc2)cc1	TDP1 cell CPT inconclusive, DT40 TDP1 no CPT inconclusive
COc1cccc(/C=C/c2nc(C#N)c(NCCCN3CCOCC3)o2)c1	none (no result: TDP1 cell CPT, HT1080NT lethal, IL-1B inflam inh, DT40 TDP1 no CPT, HT1080 IDH1KD tx)
Oc1ccc(/C=N\Nc2cc(N3CCOCC3)nc(N3CCOCC3)n2)c(O)c1	TDP1 cell CPT 21µM, IL-1B inflam inh inconclusive, DT40 TDP1 no CPT 16µM
CCCCCCN1C[C@H](n2cc(-c3ccc(F)cc3)nn2)[C@@H](O)C[C@@H]1c1ccc(OC)cc1	TDP1 cell CPT inconclusive, 12-LOX inh inconclusive, DT40 TDP1 no CPT inconclusive
CCN1CCN(c2ncc3c(n2)CCN(Cc2cc(Br)cs2)C3)CC1	TDP1 cell CPT 18.4µM, 12-LOX inh 11.2µM, DT40 TDP1 no CPT 20.6µM (no result: HT1080NT lethal, IL-1B inflam inh, HT1080 IDH1KD tx)
C=CC[C@@H](CC(=O)N(CCO)Cc1ccccc1)C(=O)N[C@@H](COC(=O)[C@@H](CC=C)Cc1ccc(F)cc1)Cc1ccccc1	TDP1 cell CPT 20.6µM, HT1080NT lethal inconclusive, IL-1B inflam inh -68.2, DT40 TDP1 no CPT 20.6µM, HT1080 IDH1KD tx inconclusive
COc1ccc(CC(=O)Nc2nc(-c3cc(OC)ccc3OC)cs2)cc1	TDP1 cell CPT inconclusive, IL-1B inflam inh -88.4, DT40 TDP1 no CPT inconclusive
CC(C)c1ccc(CNCc2ccco2)cc1	none (no result: TDP1 cell CPT, HT1080NT lethal, IL-1B inflam inh, DT40 TDP1 no CPT, HT1080 IDH1KD tx)
CN(C)C(=O)C1CCCN1S(=O)(=O)c1c(Cl)cccc1Cl (stereo not drawn)	none (no result: TDP1 cell CPT, HT1080NT lethal, IL-1B inflam inh, DT40 TDP1 no CPT, HT1080 IDH1KD tx)
O=C(c1ccc(-c2nnc(-c3ccccc3)o2)cc1)N1CCCCCC1	TDP1 cell CPT 10µM, DT40 TDP1 no CPT 18µM
O=C(CSC1CCCCC1)c1ccc(O)cc1O	12-LOX inh 45µM (no result: TDP1 cell CPT, HT1080NT lethal, IL-1B inflam inh, DT40 TDP1 no CPT, HT1080 IDH1KD tx)
CC(C)=CCOc1ccc([C@@H]2COc3c(ccc4c3C=CC(C)(C)O4)C2)c(O)c1	TDP1 cell CPT 16.4µM, HT1080NT lethal inconclusive, DT40 TDP1 no CPT 20.6µM, HT1080 IDH1KD tx inconclusive
O=C(Nc1ccc2nn(-c3ccccc3)nc2c1)c1ccc2c(c1)OCCO2	TDP1 cell CPT inconclusive, 12-LOX inh inconclusive, DT40 TDP1 no CPT 7.3µM
